Inconclusive results are not listed. A number with no mark means an inactive call. The call rests on the fitted dose curve.
test system: not listed separately; test: Natriuretic polypeptide receptor (hNpr1) antagonism - Pilot counterscreen GloSensor control cell line (AID 1347045); details: HEK293 cGMP GloSensor cells, SNP-stimulated luminescence, 20 min; series mostly up to 38.3 µM; activity change, negative = inhibition: at the top concentration
Summary of the method: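 HEK293 cGMP-sensor cells; 2% GloSensor reagent 2 h RT; LOPAC compounds in 1:5 titrations 30-50 min; 50 uM SNP 20 min; luminescence pre-read and post-read.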
On the % scale 0 is the no-effect control and ±100 the full control effect.

Structure (SMILES) | activity change, negative = inhibition
NC(=O)c1cccc(N)c1 | -2.31%
CC1=C(C(=O)O)N2C(=O)[C@@H](NC(=O)C(N)c3ccccc3)[C@H]2SC1 (some centres not stated) | -2.66%
CCN1CCCC1CNC(=O)c1cc(S(N)(=O)=O)ccc1OC (configuration not stated) | 9.19%
COc1cc2nc(N3CCCN(C)CC3)nc(NC3CCN(Cc4ccccc4)CC3)c2cc1OC | -14.6%

target: Atrial natriuretic peptide receptor 1 (Homo sapiens) (UniProt P16066); test: Natriuretic polypeptide receptor (hNpr1) antagonism - Pilot screen (AID 1347049); details: hNpr1 cells, antagonist mode cGMP read-out; series mostly up to 57.5 µM; activity change, negative = inhibition: at the top concentration;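 further: agonist-evoked cGMP luminescence read 20 min after hNppA addition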
Sequence (P16066 whole entry, looked up): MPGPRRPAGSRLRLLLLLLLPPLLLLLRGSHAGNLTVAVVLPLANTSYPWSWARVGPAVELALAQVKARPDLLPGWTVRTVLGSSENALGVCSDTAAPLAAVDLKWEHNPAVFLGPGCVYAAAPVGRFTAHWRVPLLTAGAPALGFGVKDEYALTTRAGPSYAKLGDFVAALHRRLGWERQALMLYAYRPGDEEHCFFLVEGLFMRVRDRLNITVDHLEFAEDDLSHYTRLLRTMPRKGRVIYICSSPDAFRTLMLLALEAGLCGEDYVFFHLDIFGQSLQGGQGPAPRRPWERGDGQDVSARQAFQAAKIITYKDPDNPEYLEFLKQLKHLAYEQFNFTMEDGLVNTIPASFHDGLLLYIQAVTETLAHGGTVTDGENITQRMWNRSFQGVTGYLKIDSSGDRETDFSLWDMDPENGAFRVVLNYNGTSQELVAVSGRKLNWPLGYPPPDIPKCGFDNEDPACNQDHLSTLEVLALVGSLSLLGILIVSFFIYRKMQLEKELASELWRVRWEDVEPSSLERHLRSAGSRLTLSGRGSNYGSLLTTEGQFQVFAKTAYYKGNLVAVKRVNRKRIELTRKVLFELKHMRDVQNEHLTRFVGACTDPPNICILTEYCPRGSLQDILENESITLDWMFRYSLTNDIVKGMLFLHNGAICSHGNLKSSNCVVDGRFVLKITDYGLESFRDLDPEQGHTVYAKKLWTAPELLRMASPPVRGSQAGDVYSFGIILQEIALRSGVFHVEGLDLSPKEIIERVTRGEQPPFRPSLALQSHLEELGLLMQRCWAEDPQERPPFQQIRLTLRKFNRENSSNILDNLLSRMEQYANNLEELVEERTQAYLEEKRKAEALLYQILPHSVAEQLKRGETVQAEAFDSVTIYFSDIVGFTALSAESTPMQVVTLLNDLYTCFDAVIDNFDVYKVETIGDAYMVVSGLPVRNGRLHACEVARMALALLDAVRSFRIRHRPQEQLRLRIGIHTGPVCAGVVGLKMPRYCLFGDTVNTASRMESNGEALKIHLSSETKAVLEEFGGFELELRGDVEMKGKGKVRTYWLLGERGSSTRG
Summary of the method: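 cGMP-sensor HEK293/hNpr1 cells, 1500/well, plated overnight at 37C. 2% GloSensor reagent, 2 h RT. Compound (23 nL pin transfer) 30 min RT, baseline luminescence pre-read. 0.1 nM hNppA, 20 min RT, post-read.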

Structure (SMILES) | activity change, negative = inhibition
NC(=O)c1cccc(N)c1 | 4.87%
CC1=C(C(=O)O)N2C(=O)[C@@H](NC(=O)C(N)c3ccccc3)[C@H]2SC1 (some centres not stated) | -0.959%
CCN(CC)CCn1c(=O)c(Cc2ccc(OC)cc2)nc2ccccc21 | 1.74%
CCN1CCCC1CNC(=O)c1cc(S(N)(=O)=O)ccc1OC (configuration not stated) | -6.56%
COc1cc2nc(N3CCCN(C)CC3)nc(NC3CCN(Cc4ccccc4)CC3)c2cc1OC | 3.81%

target: Atrial natriuretic peptide receptor 2 (Homo sapiens) (UniProt P20594); test: Natriuretic polypeptide receptor (hNpr2) antagonism - Pilot subtype selectivity assay (AID 1347050); details: NPR2-expressing cells, cGMP antagonist-mode read-out; series mostly up to 38.3 µM; activity change, negative = inhibition: at the top concentration
Sequence (P20594 whole entry, looked up): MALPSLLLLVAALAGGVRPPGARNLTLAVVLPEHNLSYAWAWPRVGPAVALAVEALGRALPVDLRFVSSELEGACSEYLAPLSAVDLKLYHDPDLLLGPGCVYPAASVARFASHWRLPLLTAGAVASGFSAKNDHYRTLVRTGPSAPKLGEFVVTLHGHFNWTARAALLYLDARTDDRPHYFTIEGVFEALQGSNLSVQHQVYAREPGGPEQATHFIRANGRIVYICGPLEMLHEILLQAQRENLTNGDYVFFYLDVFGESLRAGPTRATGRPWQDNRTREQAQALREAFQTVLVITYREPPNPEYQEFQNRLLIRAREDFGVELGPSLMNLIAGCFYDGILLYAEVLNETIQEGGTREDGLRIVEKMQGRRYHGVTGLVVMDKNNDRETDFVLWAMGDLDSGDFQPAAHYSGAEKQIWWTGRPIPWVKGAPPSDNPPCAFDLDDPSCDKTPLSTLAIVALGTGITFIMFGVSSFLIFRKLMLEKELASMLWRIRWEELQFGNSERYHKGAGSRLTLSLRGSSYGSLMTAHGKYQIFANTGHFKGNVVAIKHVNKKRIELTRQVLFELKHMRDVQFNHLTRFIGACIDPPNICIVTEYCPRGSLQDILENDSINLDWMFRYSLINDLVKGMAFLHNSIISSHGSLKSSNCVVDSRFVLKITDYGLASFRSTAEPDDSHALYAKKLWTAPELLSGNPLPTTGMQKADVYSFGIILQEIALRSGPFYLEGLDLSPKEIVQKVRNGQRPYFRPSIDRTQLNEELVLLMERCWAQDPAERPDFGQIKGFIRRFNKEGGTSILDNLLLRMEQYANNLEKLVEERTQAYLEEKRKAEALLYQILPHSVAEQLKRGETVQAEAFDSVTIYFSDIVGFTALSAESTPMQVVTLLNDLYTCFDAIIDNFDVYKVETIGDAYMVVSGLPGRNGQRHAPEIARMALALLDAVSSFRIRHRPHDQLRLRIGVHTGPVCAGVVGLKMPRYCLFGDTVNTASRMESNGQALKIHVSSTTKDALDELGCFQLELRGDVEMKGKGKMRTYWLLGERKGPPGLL
Summary of the method: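 Luminescence from a genetically encoded cGMP luciferase biosensor in hNpr2-expressing HEK293 cells is read before and 20 min after adding 1 nM hNppC. Test compounds, in interplate 1:5 titrations, are added 30-50 min ahead of the agonist.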

Structure (SMILES) | activity change, negative = inhibition
NC(=O)c1cccc(N)c1 | 19.5%
CC1=C(C(=O)O)N2C(=O)[C@@H](NC(=O)C(N)c3ccccc3)[C@H]2SC1 (some centres not stated) | -0.813%
CCN1CCCC1CNC(=O)c1cc(S(N)(=O)=O)ccc1OC (configuration not stated) | -2.19%
